Assay [1] in a line: Quantitative High-Throughput drug screen in 47 multiple myeloma cell lines against the NCATS MIPE library collection: MM1S_ATCC cell viability assay (AID 1918980). Also: nearly all actives have a fitted effect of over 45% in size. The essentials: (§1)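 ATP-based luminescence (CellTiter-Glo, 5 min RT incubation) quantified surviving cells following two days' treatment with MIPE 4.0 agents at 37 °C, 5% CO2.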
The nature of assay [2]: Quantitative High-Throughput drug screen in 47 multiple myeloma cell lines against the NCATS MIPE library collection: MM1R_ATCC cell viability assay (AID 1918981). Also: nearly all actives have a fitted effect of over 35% in size. In a few lines: as §1
Assay [3] is described as follows: Quantitative High-Throughput drug screen in 47 multiple myeloma cell lines against the NCATS MIPE library collection: KMS28PE_JCRB cell viability assay (AID 1918983). Also: nearly all actives have a fitted effect of over 35% in size. In a few lines: as §1
The nature of assay [4]: Quantitative High-Throughput drug screen in 47 multiple myeloma cell lines against the NCATS MIPE library collection: L363_DSMZ cell viability assay (AID 1918984). Also: nearly all actives have a fitted effect of over 40% in size. Particulars: L363 myeloma viability, CellTiter-Glo ATP luminescence, 48 h; viability (% of control): at 45.8 µM (top of the series). In a few lines:
as §1
On the technique in general: ATP-based viability assays read luminescence as a measure of living cells.

Assay [5] is described as follows: Quantitative High-Throughput drug screen in 47 multiple myeloma cell lines against the NCATS MIPE library collection: KMS34_JCRB cell viability assay (AID 1918985). Also: nearly all actives have a fitted effect of over 40% in size. The essentials:
as §1

Assay [6] can be described thus: Quantitative High-Throughput drug screen in 47 multiple myeloma cell lines against the NCATS MIPE library collection: OPM1_PLB cell viability assay (AID 1918989). Also: nearly all actives have a fitted effect of over 40% in size. In a few lines: as §1
Assay [7] is described as follows: Quantitative High-Throughput drug screen in 47 multiple myeloma cell lines against the NCATS MIPE library collection: OCIMY7_PLB cell viability assay (AID 1918987). Also: nearly all actives have a fitted effect of over 65% in size. Particulars: OCI-MY7 myeloma viability, CellTiter-Glo ATP, 48 h; viability (% of DMSO): at 45.8 µM (top of the series). In a few lines: as §1
Assay [8] can be described thus: Quantitative High-Throughput drug screen in 47 multiple myeloma cell lines against the NCATS MIPE library collection: OCIMY5_PLB cell viability assay (AID 1918988). Also: nearly all actives have a fitted effect of over 65% in size. In a few lines: as §1
Assay [9] is described as follows: Quantitative High-Throughput drug screen in 47 multiple myeloma cell lines against the NCATS MIPE library collection: LP1_DSMZ cell viability assay (AID 1918982). Also: nearly all actives have a fitted effect of over 35% in size. In a few lines: as §1

The structures appear in SMILES notation. Results filed as inconclusive are left out. Activity calls are given as the source filed them. Calls follow the shape of the dose curve; as a rule, active = well fitted cell-killing curve with a large enough effect; inconclusive = small, poorly fitted or top-dose-only effect, or effect the other way; inactive = no such curve, though single readings can be large or run the other way.
Potency is read from the fitted curve at half-maximal effect.

`OC1CCC(Nc2ncc3nc(Nc4c(F)cc(F)cc4F)n([C@@H]4CCOC4)c3n2)CC1` (stereo partly drawn): the Potency in [1] was 11.8 µM (active); in [2], 10.5 µM (active); in [4] it was 5.26 µM (active); in [5], 23.5 µM (active); in assay [6], 20.9 µM (active). Besides, the Potency result in assay [3] was “inactive”.

In the case of `CCc1cc(-c2n[nH]c(C)c2-c2ccc3c(c2)OCCO3)c(O)cc1O`, the Potency in [1] was 8.33 µM (active); in [2], 6.62 µM (active); in assay [3] it was 4.18 µM (active); in assay [4] it was 0.148 µM (active); in assay [5] it was 3.32 µM (active); in assay [7], 1.66 µM (active). Besides, the Potency was 3.72 µM (active) in [8] and 6.62 µM (active) in assay [6].

With `CCC(=O)N1CCN(c2ccc(-n3c(=O)ccc4cnc5ccc(-c6cnc7ccccc7c6)cc5c43)cc2C(F)(F)F)CC1`, the Potency in assay [1] is 0.0662 µM (active); in [2] it was 0.0372 µM (active); in [3], 0.0093 µM (active); in assay [5] it was 0.0059 µM (active); in assay [7] it was 16.6 µM (active); in assay [6] it was 0.0132 µM (active). Further, the Potency entry in [4] was “inactive”.

`CC(C)c1c(C(=O)Nc2ccccc2)c(-c2ccccc2)c(-c2ccc(F)cc2)n1CC[C@H](O)C[C@@H](O)CC(=O)O`: the Potency was 16.6 µM (active) in assay [1]; 10.5 µM (active) in assay [2]; 20.9 µM (active) in assay [9]; 18.7 µM (active) in assay [3]; 4.69 µM (active) in [7]; 6.62 µM (active) in assay [6].

As for `O=C(O)C1=NC(C(=O)O)CC(C=CN2c3cc(O)c(OC4OC(CO)C(O)C(O)C4O)cc3CC2C(=O)O)=C1` (stereo not drawn), the Potency entry in assay [1], in assay [2], in [9], in assay [4] and in [6] was “inactive” each time.

Take `CN(C)S(=O)(=O)c1ccc2c(c1)C(=Cc1cc3c([nH]1)CCCC3)C(=O)N2`: the Potency in assay [1] was 20.9 µM (active); in [2], 2.96 µM (active); in assay [3], 20.9 µM (active); in assay [5], 5.9 µM (active); in assay [7] it was 3.32 µM (active); in assay [8] it was 2.09 µM (active).

`CC[C@H](NC(=O)[C@H](C)NC)C(=O)N1C[C@@H](O)C[C@H]1Cc1c(-c2[nH]c3cc(F)ccc3c2C[C@H]2C[C@H](O)CN2C(=O)[C@H](CC)NC(=O)[C@H](C)NC)[nH]c2cc(F)ccc12`: the Potency in assay [1] was 3.32 µM (active); in assay [2], 0.418 µM (active); in assay [9], 20.9 µM (active); in assay [7], 1.87 µM (active); in assay [6] it was 13.2 µM (active). Moreover, the Potency entry in [3] is “inactive”.

Turning to `Nc1[nH]nc2nnc(-c3c(-c4ccccc4)nn4ccccc34)cc12`, the Potency is 0.264 µM (active) in [1]; 23.5 µM (active) in assay [2]; 2.64 µM (active) in assay [4]; 0.209 µM (active) in [7]; 20.9 µM (active) in assay [8]; 5.26 µM (active) in assay [6]. The Potency entry in assay [9] is “inactive”.

Take `COc1cc2ncnc(Nc3cc(Br)c(O)c(Br)c3)c2cc1OC`: the Potency in assay [1] was 0.0026 µM (active); in assay [2] it was 0.0418 µM (active); in assay [3], 1.48 µM (active); in assay [5], 6.62 µM (active); in assay [7], 0.0042 µM (active); in assay [8] it was 0.0023 µM (active). The Potency in assay [6] is 2.35 µM (active).

In the case of `CCOC(=O)N1CCN([N+]([O-])=NOc2cc(ON=[N+]([O-])N3CCN(C(=O)OCC)CC3)c([N+](=O)[O-])cc2[N+](=O)[O-])CC1`, the Potency in assay [1] was 9.35 µM (active); in assay [2] it was 2.09 µM (active); in [9], 33.2 µM (active); in assay [3], 5.9 µM (active); in [7], 2.96 µM (active); in assay [8] it was 2.35 µM (active). The Potency in assay [6] was 5.9 µM (active).

Consider `CC(C)N(CCCNC(=O)Nc1ccc(C(C)(C)C)cc1)C[C@H]1O[C@@H](n2cc(Br)c3c(N)ncnc32)[C@H](O)[C@H]1O`, for which the Potency was 23.5 µM (active) in assay [1]; 23.5 µM (active) in assay [9]; 14.8 µM (active) in assay [3]; 20.9 µM (active) in assay [5]; 23.5 µM (active) in [6]. Besides, the Potency entry in assay [4] is “inactive”.

In the case of `CN[C@H]1[C@@H](O[C@@H]2[C@H](O[C@@H]3[C@@H](O)[C@@H](O)[C@@H](N=C(N)N)[C@@H](O)[C@@H]3N=C(N)N)O[C@H](C)[C@@]2(O)C=O)O[C@@H](CO)[C@@H](O)[C@H]1O`, the Potency result in [1], in assay [9], in assay [5] and in [6] was “inactive” each time. Also, the Potency in assay [4] is 0.0053 µM (active).

Take `O[C@@H](COc1cccc2ncccc12)CN1CCN(C2c3ccccc3[C@@H]3[C@H](c4ccccc42)C3(F)F)CC1` (stereo partly drawn): the Potency was 7.43 µM (active) in [1]; 18.7 µM (active) in [2]; 7.43 µM (active) in assay [7]; 18.7 µM (active) in [8]; 23.5 µM (active) in assay [6].

For `CC[C@H](CC#N)OC(=O)N[C@@H](C)c1cccc(NC(=O)Nc2ccc(-c3cnco3)c(OC)c2)c1`, the Potency is 1.18 µM (active) in assay [1]; 1.18 µM (active) in assay [3]; 18.7 µM (active) in assay [4]; 3.72 µM (active) in assay [7]; 3.72 µM (active) in [8]; 13.2 µM (active) in assay [6].

In the case of `NC(=O)c1noc([C@H](CCCC2CCCCC2)CC(=O)NO)n1`, the Potency in assay [1] was 16.6 µM (active); in [7], 3.32 µM (active); in assay [8], 16.6 µM (active); in assay [6], 23.5 µM (active). For the same compound, the Potency entry in assay [3] and in assay [4] was “inactive” throughout.

For the origin of these results see PubChem BioAssay (NCATS).
